The values below come from PubChem BioAssay (Tox21).

Inconclusive results are not listed. A number with no mark means an inactive call. Active and inactive are the calls of the source. Unless noted, the call rests on the fitted dose curve; in most records, active means well fitted cell-killing curve with a large enough effect in the repeat runs; inconclusive means weak or mixed curves, or effect the other way; inactive means flat fitted curve, though single readings scatter.
On the % scale 0 is the no-effect control and ±100 the full control effect.

Chain of Estrogen receptor beta (Homo sapiens) (Q92731 whole entry, looked up): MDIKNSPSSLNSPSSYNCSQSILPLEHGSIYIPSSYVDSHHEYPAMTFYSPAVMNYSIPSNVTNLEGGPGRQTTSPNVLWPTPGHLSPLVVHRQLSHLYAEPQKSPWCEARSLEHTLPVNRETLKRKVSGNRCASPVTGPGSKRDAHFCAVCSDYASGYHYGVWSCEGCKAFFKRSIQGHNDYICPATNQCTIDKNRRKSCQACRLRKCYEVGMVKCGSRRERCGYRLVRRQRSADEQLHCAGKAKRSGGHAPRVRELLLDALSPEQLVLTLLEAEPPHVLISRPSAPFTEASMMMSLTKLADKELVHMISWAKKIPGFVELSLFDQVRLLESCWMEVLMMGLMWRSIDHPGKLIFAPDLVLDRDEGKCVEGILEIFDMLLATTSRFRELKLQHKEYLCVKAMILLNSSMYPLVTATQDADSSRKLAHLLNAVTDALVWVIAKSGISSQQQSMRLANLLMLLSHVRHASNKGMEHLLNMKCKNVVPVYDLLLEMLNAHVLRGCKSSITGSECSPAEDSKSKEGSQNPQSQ

In the first experiment the target is Estrogen receptor beta (Homo sapiens) (UniProt Q92731). Briefly: qHTS assay to identify small molecule antagonists of the estrogen receptor beta (ER-beta) signaling pathway (AID 1259378; active means well fitted inhibition curve with a large enough effect in the signal ratio in the repeat runs, not every such curve was filed as active; the % refers to the signal ratio). To be noted: ER-beta-UAS-bla HEK293T, beta-lactamase FRET ratio, 16 h; series mostly up to 92.4 µM; activity, negative = inhibition: at the top concentration. In a few lines:
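Antagonist mode: compounds added to beta-lactamase reporter HEK293T ER-beta-UAS cells stimulated with E2 (1nM final), 16 hr at 37C. LiveBLAzer B/G FRET substrate, 2 hours room temperature, fluorescence read-out.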
Background: In qHTS, concentration-response curves come from the screen itself.
Regarding `CC(C)(C1CCC(O)CC1)C1CCC(O)CC1` (stereo not drawn), the “activity, negative = inhibition” value was -2.92%.
On the same count and under the same terms, under `C=CCc1cc(OC)c2c(c1)OCO2` stands 10.5%.
On the same count and under the same terms, under `CC(C)N(Cc1ccccc1)C(=O)C(C)(C)C` stands 1.72%.
Still for that read-out and setting: under `Cc1cc(OC(=O)N(C)C)nn1C(=O)N(C)C` stands 3.86%.
For `CCC1(c2ccccc2)CCC(=O)NC1=O` (stereo not drawn), the “activity, negative = inhibition” value was 10.1% [at 42.5 µM].
On the same count and under the same terms, under `CN(C)C(=O)Oc1cc(OC(=O)N(C)C)cc(C(O)CNC(C)(C)C)c1` (stereo not drawn) stands 2.35% [at 42.5 µM].
With `N[C@@H]1C[C@H]1c1ccccc1`, the “activity, negative = inhibition” value was 5.81% [at 42.5 µM].
Same read-out and setting: under `O=C/C=C/c1ccco1` stands 7.04%; under `OP(O)c1ccccc1`, 4.48%; under `CCC(C)(C#N)N=NC(C)(C#N)CC` (stereo not drawn), 18.5%.
As for `OCC(Cl)CCl` (stereo not drawn), the “activity, negative = inhibition” value is 11.8%.
With `O=C(Cl)C(Cl)(Cl)Cl`, the “activity, negative = inhibition” value was -25.9%.
Turning to `N#CN`, the “activity, negative = inhibition” value was 19.7% [at 240 µM].
Still for that read-out and setting: under `COc1ccc(C=O)cc1O` stands -1.23%; under `O=C(NC(O)C(Cl)(Cl)Cl)NC(O)C(Cl)(Cl)Cl` (stereo not drawn), 3.4% [at 42.5 µM]; under `CCC(CC)(CNC(=O)CCCO)c1cccc(OC)c1`, 1.99% [at 42.5 µM].
On to `CN(C)CCc1c[nH]c2cccc(OP(=O)(O)O)c12`, for which the “activity, negative = inhibition” value is 23.7%.
On the same count and under the same terms, under `BrCC1CO1` (stereo not drawn) stands 13.6%.
On the same count and under the same terms, under `C[N+]1(C)CCCCC1` stands 2.25%.
On the same count and under the same terms, under `CCN(CC)C1CCCCC1` stands 8.79%; under `CCCOC(=O)c1cncn1C(C)c1ccccc1` (stereo not drawn), -5.36% [at 42.5 µM].
As to `C=CC(=O)OCCN(C)C`, the “activity, negative = inhibition” value is 18.1%.
For `C#CC(C)(C)O`, the “activity, negative = inhibition” value is 7.16%.

System in a further experiment: not listed separately
Put plainly: qHTS assay to identify small molecule agonists of the androgen receptor (AR) signaling pathway in the presence of an antagonist - cell viability counter screen (AID 1259379). Further: nearly all actives have a fitted effect of over 25% in size. Further: potency means the concentration at half of the fitted maximal effect.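 On activity change, negative = cytotoxicity: MDA-kb2 human breast cancer cells carrying an MMTV luciferase reporter.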 To be noted: MDA-kb2 viability, CellTiter-Fluor, 16 h; series mostly up to 92.4 µM; activity change, negative = cytotoxicity: at the top concentration. The procedure, abridged:
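Nilutamide-containing (3.0uM final) MDA-kb2 cultures, 3,000 cells/well, were treated with compounds across 15 concentrations. After 16 hr at 37C with no CO2, cell viability was determined by CellTiter-Fluor fluorescence in the luciferase assay wells.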
For the compound `C[C@H](CN1CCOCC1)C(C(=O)N1CCCC1)(c1ccccc1)c1ccccc1`, the “activity change, negative = cytotoxicity” value was -9.54%.
Still for that read-out and setting: under `COC[C@@H](NC(C)=O)C(=O)NCc1ccccc1` stands -2.44% [at 42.5 µM].
Regarding `CC[C@@H](CO)NC(=O)[C@@H]1C=C2c3cccc4[nH]cc(c34)C[C@H]2N(C)C1`, the “activity change, negative = cytotoxicity” value is 1.39% [at 42.5 µM].
Same read-out and setting: under `CC[C@@H](CO)NC(=O)[C@@H]1C=C2c3cccc4c3c(cn4C)C[C@H]2N(C)C1` stands 0.317% [at 42.5 µM]; under `Cc1ccc2cc(C)ccc2c1`, 0.641%; under `O=C(Cl)OCc1ccccc1`, 3.36%.
Regarding `CCN[C@@H](C)Cc1ccccc1`, the “activity change, negative = cytotoxicity” value was -3.85%.
Consider `CCOC1Oc2ccc(OS(C)(=O)=O)cc2C1(C)C` (stereo not drawn), for which the Potency was 68 µM (active).
For `Clc1nc(Cl)nc(Nc2ccccc2Cl)n1`, the “activity change, negative = cytotoxicity” value is 0.308%.
Still for that read-out and setting: under `CC(Cc1ccccc1)NCCCCl` (stereo not drawn) stands -0.524% [at 42.5 µM]; under `Clc1cc2c(cc1Cl)Oc1cc(Cl)c(Cl)cc1O2`, 1.17% [at 0.35 µM].
Still for that read-out and setting: under `CCNc1nc(Cl)nc(NC(C)(C)C)n1` stands 2.25%; under `CC(C)(C1CCC(O)CC1)C1CCC(O)CC1` (stereo not drawn), 0.444%.
On the same count and under the same terms, under `C=CCc1cc(OC)c2c(c1)OCO2` stands 0.43%; under `CC(C)N(Cc1ccccc1)C(=O)C(C)(C)C`, 1.67%; under `Cc1cc(OC(=O)N(C)C)nn1C(=O)N(C)C`, -0.0499%.
Consider `CCC1(c2ccccc2)CCC(=O)NC1=O` (stereo not drawn), for which the “activity change, negative = cytotoxicity” value is 0.812% [at 42.5 µM].
Regarding `CN(C)C(=O)Oc1cc(OC(=O)N(C)C)cc(C(O)CNC(C)(C)C)c1` (stereo not drawn), the “activity change, negative = cytotoxicity” value was -2.51% [at 42.5 µM].
On the same count and under the same terms, under `N[C@@H]1C[C@H]1c1ccccc1` stands 0.192% [at 42.5 µM]; under `O=C/C=C/c1ccco1`, -0.0048%.
With `OP(O)c1ccccc1`, the “activity change, negative = cytotoxicity” value is 2.1%.
On to `CCC(C)(C#N)N=NC(C)(C#N)CC` (stereo not drawn), for which the “activity change, negative = cytotoxicity” value is 1.33%.
Still for that read-out and setting: under `OCC(Cl)CCl` (stereo not drawn) stands 0.712%; under `O=C(Cl)C(Cl)(Cl)Cl`, 2.27%; under `N#CN`, -8.72% [at 240 µM].
Still for that read-out and setting: under `COc1ccc(C=O)cc1O` stands -0.872%; under `O=C(NC(O)C(Cl)(Cl)Cl)NC(O)C(Cl)(Cl)Cl` (stereo not drawn), 0.518% [at 42.5 µM].
Same read-out and setting: under `CCC(CC)(CNC(=O)CCCO)c1cccc(OC)c1` stands 1.36% [at 42.5 µM]; under `CN(C)CCc1c[nH]c2cccc(OP(=O)(O)O)c12`, -1.46%.
`BrCC1CO1` (stereo not drawn): the “activity change, negative = cytotoxicity” value is 1.32%.
Still for that read-out and setting: under `C[N+]1(C)CCCCC1` stands -2.85%.
As to `CCN(CC)C1CCCCC1`, the “activity change, negative = cytotoxicity” value was 0.799%.
On to `CCCOC(=O)c1cncn1C(C)c1ccccc1` (stereo not drawn), for which the “activity change, negative = cytotoxicity” value was -1.26% [at 42.5 µM].
On the same count and under the same terms, under `C=CC(=O)OCCN(C)C` stands 1.63%; under `C#CC(C)(C)O`, 0.572%.
